Each structure is given as a SMILES string. Where a name gives a salt, the structure may show the parent alone.

For this test, the system named is Haemophilus parainfluenzae. Kind of test: growth AUC normalised to DMSO control (fraction of control); higher = less growth inhibition, active = hit call of the paper. The following applies: 20 µM. The essentials:
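Pathogens passaged twice anaerobically were inoculated at a starting OD578 of 0.01 into pre-reduced mGAM plates with drug at 20 μM and 1% DMSO, sealed with breathable membranes. Haemophilus parainfluenzae medium was supplemented with hemin and NAD. OD578 was read hourly for 24 h, with three biological replicates. Growth-curve AUC was computed by the trapezoidal rule up to the exponential-to-stationary transition and normalised to DMSO controls on the same plate.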
As to `NCCc1ccc(O)c(O)c1` [Dopamine hydrochloride], the “growth AUC normalised to DMSO control” value is 1.07 (inactive).
The value for `CC(C)(O)c1ccccc1CC[C@@H](SCC1(CC(=O)O)CC1)c1cccc(/C=C/c2ccc3ccc(Cl)cc3n2)c1` [Montelukast] was 0.964 (inactive); that for `C[C@]12C=CC(=O)C=C1CC[C@H]1[C@@H]3C[C@@H](O)[C@](O)(C(=O)CO)[C@@]3(C)C[C@H](O)[C@@]12F` [Triamcinolone] was 1.01 (inactive).
As to `CC(C)NNC(=O)c1ccncc1` [Iproniazide phosphate], the “growth AUC normalised to DMSO control” value is 1.04 (inactive).
Consider `CC(C)(C)NC[C@H](O)c1ccc(O)c(CO)c1` [Levalbuterol hydrochloride], for which the “growth AUC normalised to DMSO control” value is 0.993 (inactive).
In the case of `C[C@H]1C[C@@H]2[C@H]([C@@H](O)C[C@@]3(C)[C@H]2CC[C@]3(O)C(=O)CO)[C@@]2(C)C=CC(=O)C=C12` [Methylprednisolone, 6-alpha] it was 0.996 (inactive); in that of `CCc1nc(N)nc(N)c1-c1ccc(Cl)cc1` [Pyrimethamine], 0.201 (active).
In the case of `CN(C)CCOC1=Cc2ccccc2Sc2ccc(Cl)cc21` [Zotepine] it was 0.891 (inactive).
The value for `NC1CCN(c2nc3c(cc2F)c(=O)c(C(=O)O)cn3-c2ccc(F)cc2F)C1` (centres undefined) [Tosufloxacin hydrochloride] was 0.0424 (active); that for `COCC(=O)Nc1c(I)c(C(=O)NCC(O)CO)c(I)c(C(=O)N(C)CC(O)CO)c1I` (centres undefined) [Iopromide] was 1.03 (inactive); that for `c1ccc(C2CN3CCSC3=N2)cc1` (centres undefined) [Tetramisole hydrochloride] was 0.997 (inactive).
Turning to `CCc1oc2ccccc2c1C(=O)c1cc(Br)c(O)c(Br)c1` [Benzbromarone], the “growth AUC normalised to DMSO control” value was 0.987 (inactive).
In the case of `C#C[C@]1(OC(C)=O)CC[C@H]2[C@@H]3CCC4=CC(=NO)CC[C@@H]4[C@H]3CC[C@@]21CC` (mixture of isomers) [Norgestimate] it was 0.908 (inactive).
`NC(=O)N1c2ccccc2C=Cc2ccccc21` [Carbamazepine]: the “growth AUC normalised to DMSO control” value is 0.989 (inactive).
Take `COc1ccc(OC)c(C(O)CNC(=O)CN)c1` (centres undefined) [Midodrine hydrochloride]: the “growth AUC normalised to DMSO control” value is 1.02 (inactive).
The value for `N=C(N)NS(=O)(=O)c1ccc(N)cc1` [Sulfaguanidine] was 1.04 (inactive).
For the compound `CC(=O)O[C@@]12CO[C@@H]1C[C@H](O)[C@@]1(C)C(=O)[C@H](O)C3=C(C)[C@@H](OC(=O)[C@H](O)[C@@H](NC(=O)OC(C)(C)C)c4ccccc4)C[C@@](O)([C@@H](OC(=O)c4ccccc4)[C@H]21)C3(C)C` [Docetaxel], the “growth AUC normalised to DMSO control” value is 1.05 (inactive).
On to `CN1CCCC(CC2c3ccccc3Sc3ccccc32)C1` (centres undefined) [Metixene hydrochloride], for which the “growth AUC normalised to DMSO control” value is 0.999 (inactive).
On to `CC[N+](C)(C)c1cccc(O)c1` [Edrophonium chloride], for which the “growth AUC normalised to DMSO control” value was 0.936 (inactive).
The value for `Cc1ncc(CO)c(CO)c1O` [Pyridoxine hydrochloride] was 0.958 (inactive); that for `COc1cc(NC(C)CCCN)c2ncccc2c1` (centres undefined) [Primaquine diphosphate] was 1.08 (inactive); that for `Clc1ccc2c(c1)CCc1cccnc1C2=C1CCNCC1` [Desloratadine] was 1.03 (inactive).
For the compound `CCn1cc(C(=O)O)c(=O)c2cnc(N3CCNCC3)nc21` [Pipemidic acid], the “growth AUC normalised to DMSO control” value is 0.915 (inactive).
The value for `CC1CCc2cc(F)cc3c(=O)c(C(=O)O)cn1c23` (centres undefined) [Flumequine] was 0.066 (active).
In the case of `Oc1c(Cl)cc(Cl)c2cccnc12` [Chloroxine] it was 0.114 (active); in that of `O=C1c2ccccc2C(=O)C1c1ccccc1` [Phenindione], 0.973 (inactive); in that of `COc1cc(NS(=O)(=O)c2ccc(N)cc2)nc(OC)n1` [Sulfadimethoxine], 0.98 (inactive).
The value for `COc1ccc2cc([C@H](C)C(=O)O)ccc2c1` [(S)-Naproxen] was 1 (inactive); that for `CC(C)(C)NCC(O)c1ccc(O)c(CO)c1` (centres undefined) [Salbutamol] was 0.895 (inactive); that for `CCOC(=O)C1=C(COCCN)NC(C)=C(C(=O)OC)C1c1ccccc1Cl` (centres undefined) [Amlodipine] was 0.989 (inactive).
In the case of `NC(=O)N1c2ccccc2CC(=O)c2ccccc21` [Oxcarbazepine], the “growth AUC normalised to DMSO control” value was 0.954 (inactive).
`COc1ccc(-c2cc(=O)c3c(O)cc(O[C@@H]4O[C@H](CO[C@@H]5O[C@@H](C)[C@H](O)[C@@H](O)[C@H]5O)[C@@H](O)[C@H](O)[C@H]4O)cc3o2)cc1O` [Diosmin]: the “growth AUC normalised to DMSO control” value is 0.784 (inactive).
The value for `CN(C)CCOC(=O)COc1ccc(Cl)cc1` [Meclofenoxate hydrochloride] was 0.896 (inactive); that for `Nc1ccc(S(=O)(=O)c2ccc(N)cc2)cc1` [Dapsone] was 1 (inactive).
For the compound `COc1ccc([C@@H]2CC(=O)c3c(O)cc(O[C@@H]4O[C@H](CO[C@@H]5O[C@@H](C)[C@H](O)[C@@H](O)[C@H]5O)[C@@H](O)[C@H](O)[C@H]4O)cc3O2)cc1O` [Hesperidin], the “growth AUC normalised to DMSO control” value was 1.07 (inactive).
Take `CCN1CCCC(OC(=O)C(c2ccccc2)c2ccccc2)C1` (centres undefined) [Piperidolate hydrochloride]: the “growth AUC normalised to DMSO control” value was 1.05 (inactive).
In the case of `O=C(NCCNCC(O)COc1ccc(O)cc1)N1CCOCC1` (centres undefined) [Xamoterol hemifumarate] it was 0.775 (inactive); in that of `NC12CC3CC(CC(C3)C1)C2` [Adamantamine fumarate], 1.05 (inactive).
The value for `Nc1nc(O)c2ncn(CCC(CO)CO)c2n1` [Penciclovir] was 0.944 (inactive).
